We go through 91 compounds from PubChem BioAssay AID493131 (Broad Institute, 2011).

Hit rate of the full screen: of about 340,000 compounds, about 3,300 (0.97%) were called active. What follows is part of a selection rich in actives, with near analogues and random picks from the rest. Values without a mark were called inactive.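 Rule for the calls: active = mean activation above about 17%, with every replicate also reaching it (limit read from the data, passing the limit was not always enough); inconclusive = only one of the two conditions met; inactive = the rest.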

Sequence of Protein FosB (Mus musculus) (P13346 whole entry, looked up): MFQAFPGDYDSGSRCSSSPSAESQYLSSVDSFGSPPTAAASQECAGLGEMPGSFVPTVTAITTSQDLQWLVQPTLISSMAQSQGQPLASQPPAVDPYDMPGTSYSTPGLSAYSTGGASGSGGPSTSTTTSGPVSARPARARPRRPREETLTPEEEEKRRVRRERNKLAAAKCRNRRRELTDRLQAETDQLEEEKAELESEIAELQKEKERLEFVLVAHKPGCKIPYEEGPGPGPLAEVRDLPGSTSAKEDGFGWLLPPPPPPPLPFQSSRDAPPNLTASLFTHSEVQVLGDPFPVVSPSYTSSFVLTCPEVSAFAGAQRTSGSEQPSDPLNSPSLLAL

This test concerns the target Protein FosB (Mus musculus) (UniProt P13346). Kind of test: enhancers of mouse delta FosB DNA binding – biochemical, fluorescence polarization, TAMRA-CDK5 oligo, single point, primary screen (AID 493131).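 Note: fluorescence polarization rise as delta FosB binds a TAMRA Cdk5 AP-1 oligo.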 The conditions noted are these: purified delta FosB, at 25 µM, active compounds read high, percent of positive-control signal above neutral wells. (In general: In fluorescence polarisation assays a small probe gives low polarisation when free and higher when bound to something large.)
Regarding `CN1CCN(CCCNC(=O)c2cc3c(=O)oc4ccccc4c3s2)CC1`, the activation is -39.5%.

Take `COc1ccccc1CC(=O)Nc1ccc(S(=O)(=O)N2CCCC2)cc1`: the activation is -8.89%. To `O=C(CN1C(=O)c2cccc3cccc1c23)Nc1ccccc1` belongs 28.7% (active); to `Cc1ccc(C)c(S(=O)(=O)N(C)c2ccc(OC(=O)C3CCN(C(=O)c4ccc(F)cc4)CC3)cc2)c1`, -7.71%. As for `CCOc1ccc2c(=O)c(-c3ccc4c(c3)OCCCO4)c(C)oc2c1`, the figure is 5.27%; as for `Cc1cc(OCC(=O)N(C)c2c(N)n(Cc3ccccc3)c(=O)[nH]c2=O)c(C(C)C)cc1Cl`, 30.7% (active); as for `Cc1ccc2occ(/C=N/NC(=O)c3ccccc3C)c(=O)c2c1`, -9.18%. As for `Cc1sc2ncnc(N3CCC(C(=O)Nc4nc5ccc(Cl)cc5s4)CC3)c2c1C`, the activation is 43.5% (active). `c1ccc2c(CCN3CCNC[C@H]3Cc3cccc4ccccc34)cccc2c1`: the activation is 12.1%.

For the compound `CC(=O)Nc1ccc(Nc2c([N+](=O)[O-])cc(S(C)(=O)=O)cc2[N+](=O)[O-])cc1`, the activation is 9.05%. To `CCCCCCCCCCOC(=O)Cn1c(COc2ccc(C)cc2)[n+](C)c2ccccc21` belongs 38.3% (active); to `COc1ccc(OC)c(S(=O)(=O)N(C)CC(=O)N2CCN(c3ccccc3)CC2)c1`, 3.45%. For the compound `COc1ccc(S(=O)(=O)N2CCN(C(C)C(=O)Nc3ccc(C(C)C)cc3)CC2)cc1` (stereo unspecified), the activation was -3.44%. To `Cc1ccc(-c2cc(C(=O)NCc3cn(C)nc3C)c3cc(Br)ccc3n2)cc1` belongs 36.8% (active); to `Cc1ccc2c(c1)C1CN(C)CCC1N2C(=S)Nc1ccc(OC(F)F)cc1` (stereo unspecified), -5.28%. As for `C/C(=C\C(=O)c1cccnc1)Nc1ccc(C)c(C)c1`, the figure is -1.12%. To `COc1ccc(C)cc1NC(=O)C(OC(=O)c1cccc(S(=O)(=O)N(C)c2ccccc2)c1)c1ccccc1` (stereo unspecified) belongs -8.39%; to `c1ccc(C[C@H]2CNCCN2CCC23CC4CC(CC(C4)C2)C3)cc1`, 20.1% (active).

With `CCCCNC(=O)C(C)N(CCN(C)C)C(=O)CCCCCN1C(=O)NC(c2ccc(Cl)cc2)C(C(=O)OCc2ccccc2)=C1C` (stereo unspecified), the activation was 18.2% (active). Regarding `Cn1c(=O)c2ccccc2n(CC(=O)Nc2ccc3c(c2)OCCO3)c1=O`, the activation was 5.57%.

As to `C/C(=N\NC(=O)c1ccccc1F)c1ccccn1`, the activation was -8.45%. For `O=S(=O)(c1ccc(Cl)cc1)c1nc(-c2ccccc2F)oc1NCCN1CCOCC1`, the activation is -12.7%. On to `Oc1ccc(C2Nc3cccc4cccc(c34)N2)cc1`, for which the activation was 58.9% (active). As for `COc1ccc(CCNC(=O)CSc2nc3[nH]ncc3c(=O)n2-c2cccc(C(F)(F)F)c2)cc1OC`, the figure is 0.114%; as for `Cc1ccc(-n2c(SCC(=O)Nc3ccc4c(c3)OCO4)nnc2-c2ccccn2)cc1`, -2.46%.

Turning to `C=CCNC(=O)/C=C/c1ccc(C(C)C)cc1`, the activation is -5.28%. To `CCCc1nc2c([nH]1)C(c1cccnc1)C(C#N)=C(N)O2` (stereo unspecified) belongs -0.0522%; to `O=C(Nc1ccc(Br)cc1)c1cc(S(=O)(=O)Nc2ccccn2)ccc1Cl`, 40.2% (active). To `N#CC(C#N)=CN=c1ccn(Cc2ccc(Cl)cc2Cl)cc1` belongs -0.0405%; to `OCCCNC(c1ccccc1)c1ccc(O)cc1` (stereo unspecified), -0.537%; to `COc1ccc(NC(=O)CCC(=O)N2CCN(S(=O)(=O)c3ccc(C)cc3)CC2)c(OC)c1`, -2.45%.

As for `Cc1ccc(NC(=O)Cn2nnc(C(=O)NCc3ccco3)c2N)c(C)c1`, the activation is 14.6%. For the compound `CC(=O)NC(Cc1ccc(F)c(F)c1)C(=O)NC1CCN(c2nnnn2-c2ccccc2)CC1` (stereo unspecified), the activation was -5.56%. With `C#CCOCCOCCOCCNc1nc(N2CCN(C(=O)C([C@@H](C)O)n3cc([C@@H](N)CCCCN)nn3)CC2)nc(N2CCN(C(=O)[C@H](CCCCN)n3cc(CN)nn3)CC2)n1` (stereo partly specified), the activation is 31.3% (active). Regarding `O=C(NCCc1ccccn1)c1cc(-c2ccc(Cl)cc2)nc2ccccc12`, the activation is -16.7%.

As to `CS(=O)(=O)c1ccc(-c2nnn(CC(=O)Nc3ccc4c(c3)OCCO4)n2)cc1`, the activation was 37.1% (active). As to `COc1ccc2c(c1)c(C(=O)N/N=C/c1cccs1)c(C)n2C`, the activation was -3.67%. As for `CCCCn1c(N)c(N(CC(C)C)C(=O)c2ccc(-n3c(C)ccc3C)cc2)c(=O)[nH]c1=O`, the figure is 8.61%; as for `COc1ccc(C(=O)C2CCCN(S(=O)(=O)c3cccc(C)c3)C2)c(C)c1` (stereo unspecified), -8.61%.

With `C=CCC(NCc1ccco1)c1ccc(OC)cc1` (stereo unspecified), the activation is -0.535%.

On to `COc1ccc2c(CC(=O)Nc3nnc(C4CC4)s3)coc2c1`, for which the activation is -0.902%. Regarding `O=C(Cn1cnc2c(nnn2Cc2ccc(F)cc2)c1=O)NCc1ccc2c(c1)OCO2`, the activation is 17.6% (active). Take `CCc1ccc(C(=O)OCC(=O)NCC(F)(F)F)cc1`: the activation is -1.18%.

On to `CCOc1ccc(CNC(=O)C2CCCN(c3nnc(C)c4c(C)n(-c5ccccc5)nc34)C2)cc1` (stereo unspecified), for which the activation is -5.11%. With `CCOC(=O)c1cc(=O)c2ccc(OCc3ccccc3)cc2o1`, the activation is -2.05%. To `CCOC(=O)C1=C(COC(=O)[C@H](C)NS(=O)(=O)c2ccccc2F)NC(=O)NC1C` (stereo partly specified) belongs -4.67%. In the case of `O=C(Cc1cccs1)N/N=C/c1ccc(OCc2ccccc2)cc1`, the activation was -8.99%. `COc1cc(C(=S)NCc2ccccc2)cc(Br)c1O`: the activation is -3.42%.

Take `CC(C)(C)NC(=O)c1cccc(NC(=O)Cc2ccc(Br)cc2)c1`: the activation is -8.13%. For the compound `Cc1ccccc1Nc1nc(N)nc(COC(=O)CCC(=O)c2ccc(F)cc2)n1`, the activation was -1.04%. To `COc1cccc(N2CC(NS(=O)(=O)c3cccs3)CC2=O)c1` (stereo unspecified) belongs 0.171%; to `COC(=O)CC1=NN(c2nc(C)cc(C)n2)C(=O)C1`, 0.664%; to `O=C(Nn1cnc2ccccc2c1=O)c1ccc(F)cc1Cl`, -11%.

Take `COc1cccc(CNC(=O)Cc2csc(Nc3nc(=S)[nH]c4ccccc34)n2)c1`: the activation is 12.2%. Regarding `c1ccc(C2=Nc3cccc4cccc(c34)N2)cc1`, the activation was 28.1% (active).

As to `COc1ccc(C(=O)Nc2c(N)nc(SCC(=O)Nc3ccc(C(C)=O)cc3)[nH]c2=O)cc1`, the activation was 22% (active).

Consider `CCCCC(NS(=O)(=O)c1ccc(C)cc1)C(=O)Oc1ccc2c3c(c(=O)oc2c1)CCC3` (stereo unspecified), for which the activation was -11.5%. As for `O=C(N/N=C/c1ccco1)c1ccc(NC(=O)C2CC2)cc1`, the figure is 31.9% (active); as for `Cc1ccsc1C(=O)NNC(=O)COc1ccc(Br)cc1`, -0.652%; as for `CCOC(=O)c1ccc(NC(=O)C2CC(=O)Nc3nc4ccccc4n32)cc1` (stereo unspecified), 7.67%. To `C=CCn1c2ccccc2c2nnc(SCc3[nH]c(=O)[nH]c3C(=O)CCCCC(=O)OCC)nc21` belongs -0.527%; to `Cn1nc(C(C)(C)C)c(NC(=O)c2sccc2Cl)c1C(C)(C)C`, -8.28%; to `CCN(CC)CCOc1ccc2c(c1)C(=NNC(=O)c1ccccn1)c1cc(OCCN(CC)CC)ccc1-2`, 79.1% (active). To `CCN(CC)CCNc1ccc(Cl)cc1[N+](=O)[O-]` belongs 4.58%; to `COc1cc(-c2nnc(Cn3cc(C(F)(F)F)ccc3=O)o2)cc(OC)c1OC`, -9.47%; to `O=C(CCc1nnc(CCCCc2ccccc2)o1)NC(c1cccnc1)C(F)(F)F` (stereo unspecified), -5.13%. `CCOC(=O)CCC(NC(=O)c1ccc(CNc2nc3cc(C(F)(F)F)ccc3nc2C(=O)OCC)cc1)C(=O)OCC` (stereo unspecified): the activation was -4.97%. As to `CCOCCCNC(=O)C(NC(=O)c1ccc(=O)[nH]c1)c1ccc(Cl)cc1` (stereo unspecified), the activation was -7.55%.

Consider `Cc1ccc(NC(=O)COc2ccc(/C=C3/NC(=O)NC3=O)cc2)cc1`, for which the activation is 73.1% (active). To `CCOc1ccc(S(=O)(=O)NCCC(=O)NCC(C)(C)N2CCOCC2)cc1` belongs -1.62%. Consider `COc1ccc(S(=O)(=O)N2CCCCC2)cc1NC(=O)c1cc([N+](=O)[O-])ccc1N1CCOCC1`, for which the activation is 5.22%. As for `Nc1nonc1-n1nnc(C(=O)N/N=C/c2ccc(Cl)cc2)c1-c1ccc2c(c1)OCO2`, the activation was 32.2% (active).

For `COC(=O)c1ccc(C(=O)Nc2cc(Cl)ccc2Cl)cc1NC(=O)c1ccccc1C`, the activation is -4.76%. `CCOc1ccccc1-n1c(SCC(=O)NCc2ccco2)nnc1-c1ccncc1`: the activation is -2.73%. In the case of `CCOC(=O)N1CCC(NC(=O)C(C)n2c3ccccc3c3cnn(C)c(=O)c32)CC1` (stereo unspecified), the activation is -6.6%. For `O=C(NCC1CCCCC1)NCC1CCCCC1`, the activation is -3.89%. Take `Cc1cc(=O)oc2cc(OC(C)C(=O)Nc3ccc(N4CCOCC4)cc3)ccc12` (stereo unspecified): the activation was 14.2%. For the compound `O=C1CCNCCN1[C@H](CO)Cc1ccccc1`, the activation was -2.28%. For the compound `O=C1c2cccc3cccc(c23)C(=O)N1c1cccc(O)c1`, the activation is 27.4% (active). As for `COc1cc(NS(=O)(=O)c2ccc(NC(=O)c3ccc([N+](=O)[O-])cc3)cc2)ncn1`, the activation is -0.999%.

Consider `CC(NC(=O)CCCC1CCCCC1)c1ccc(S(N)(=O)=O)cc1` (stereo unspecified), for which the activation is -18.3%. As for `CC(NC(=O)COC(=O)CCC(=O)c1ccc(Cl)cc1)c1ccccc1` (stereo unspecified), the figure is -9.29%; as for `COc1ccccc1CNC(=O)c1cc(=O)c2ccccc2o1`, -8.74%.

`Cc1cccc(Nc2nc(NCCO)nc(N3CCCC3)n2)c1`: the activation was 2.75%. As for `COC(=O)c1ccc(S(=O)(=O)N2CCc3ccccc3C2)cc1`, the figure is -1.34%. Turning to `Cc1ccc(C(=O)NNc2ncnc3ccccc23)cc1`, the activation was -2.14%. As to `Cc1nn(C)cc1S(=O)(=O)N1CCN(c2ccc(F)cc2)CC1`, the activation was -3.96%. As for `C#Cc1ccc([C@@H]2C=C(C(=O)O)O[C@H](OCCCCO)C2)cc1`, the figure is -5.67%. With `CC1(C)CC(=O)c2c(n(S(=O)(=O)c3ccccc3)c3ccc(NS(=O)(=O)c4ccccc4)cc23)C1`, the activation was -1.95%.

On to `COc1ccc(CNC(=O)C(C)n2nc(C)c3c(C)n(-c4ccccc4)nc3c2=O)c(OC)c1` (stereo unspecified), for which the activation was -16.4%. On to `Cc1ccc(OCC(=O)NCCCNC(=O)c2cccnc2)cc1C`, for which the activation is 2.57%.
